According to PubChem BioAssay (NCATS):
Results filed as inconclusive are left out. The source made the active and inactive calls. Calls come from the whole dose curve; as a rule, active = well fitted curve in the direction sought with a large enough effect; inconclusive = small, poorly fitted or top-dose-only effect, or another doubt; inactive = no such curve, though single readings can be large; an effect the other way counts as inactive or inconclusive.

Key:
[1] = tested on: Tov-21-G; test: Primary qHTS to identify gynecologic anti-cancer compounds using libraries of approved drugs and bioactive compounds (AID 1345084); conditions: Gynecologic cancer cell panel viability, ATPlite luminescence, 48 h; series mostly up to 57.5 µM; note: nearly all actives have a fitted effect of over 55% in size
Outline: (§1)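 Cytotoxicity screen measuring ATP content by luciferase luminescence. Each compound is applied at five concentrations for 48 h at 37 C with 5% CO2.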

[2] = tested on: Tov112D; test: as above; conditions: Gynecologic cancer cell panel viability, ATPlite luminescence, 48 h; series mostly up to 57.5 µM
Outline: as §1

[3] = Drug repurposing screens with cells derived from glioblastoma tumor samples (AID 1345199); conditions: GBM patient neurospheres viability, ATP luminescence, 48 h; note: nearly all actives have a fitted effect of over 40% in size; note: potency is the fitted concentration of half-maximal effect
Outline: (§2)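 Four patient lines of CD133+ GBM neurospheres were screened at several concentrations; hits were retested in those lines plus three slower-growing GBM lines, using 48-hour treatment and ATP-based viability.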

[4] = tested on: astro; test: as above; conditions: viability, ATP luminescence, 48 h; series mostly up to 45.9 µM
Outline: as §2

[5] = at 45.9 µM (top of the series), tumour line B
[6] = at 45.9 µM (top of the series), tumour line D
[7] = at 46 µM (top of the series), tumour line A
[8] = at 46.1 µM (top of the series), tumour line C
[9] = at 20 µM (top of the series), tumour line C
[10] = at 21.2 µM (top of the series), tumour line B
[11] = at 21.2 µM (top of the series), tumour line D
[12] = at 21.3 µM (top of the series), tumour line A
% is set by controls: 0 for no effect and ±100 for the full control effect.

CCCCCCCCCCCCCCCCC(C(=O)O)C(O)(CC(=O)O)C(=O)O (stereo not given)
inactive: outcome [1] | outcome [2] | activity, negative = cell killing [3, 5] -24.2% | activity, negative = cell killing [3, 6] -4.12% | activity, negative = cell killing [3, 7] -28.6% | activity, negative = cell killing [3, 8] -24.9%

CC(C)(C)C(=O)OCOC(=O)[C@@H]1N2C(=O)[C@@H](NC(=O)[C@H](N)c3ccccc3)[C@H]2SC1(C)C
inactive: outcome [1] | outcome [2] | activity, negative = cell killing [3, 9] 0.2% | activity, negative = cell killing [3, 10] -3.35% | activity, negative = cell killing [3, 11] -17.5% | activity, negative = cell killing [3, 12] -4.53%

OCC(O)CS (stereo not given)
inactive: outcome [1] | outcome [2] | activity, negative = cell killing [3, 5] -7.05% | activity, negative = cell killing [3, 6] -1.81% | activity, negative = cell killing [3, 7] -9.33% | activity, negative = cell killing [3, 8] -1.31%

COC(=O)c1ccccc1C(=O)c1ccc(OCCN2CCCCC2)cc1
active: Potency ([3]; tumour line A) 7.08 µM | Potency ([3]; tumour line C) 20.6 µM | Potency ([3]; tumour line D) 12.6 µM
inactive: outcome [1] | outcome [2] | activity, negative = cell killing [3, 5] -26.9%

CN1C[C@@H]2C[C@H]1CN2c1cc2c(cc1F)c(=O)c(C(=O)O)cn2C1CC1
inactive: outcome [1] | outcome [2] | activity, negative = cell killing [3, 5] 4.99% | activity, negative = cell killing [3, 6] -9.88% | activity, negative = cell killing [3, 7] -19.7% | activity, negative = cell killing [3, 8] 3.73%

O=C1c2ccccc2C(=O)C1c1ccc(Br)cc1
inactive: outcome [1] | outcome [2] | activity, negative = cell killing [3, 5] -20.2% | activity, negative = cell killing [3, 6] -25.8% | activity, negative = cell killing [3, 8] -18.3%

COc1ccc2cc(CCC(C)=O)ccc2c1
inactive: outcome [1] | outcome [2] | activity, negative = cell killing [3, 10] -27.9%

CCc1nnc(NS(=O)(=O)c2ccc(N)cc2)s1
inactive: outcome [1] | outcome [2] | activity, negative = cell killing [3, 5] -21.8% | activity, negative = cell killing [3, 6] -9.53% | activity, negative = cell killing [3, 7] -28.8% | activity, negative = cell killing [3, 8] -20.9%

C[n+]1ccccc1/C=N/O
inactive: outcome [1] | outcome [2] | activity, negative = cell killing [3, 9] -23.9% | activity, negative = cell killing [3, 10] -15% | activity, negative = cell killing [3, 11] -26.7% | activity, negative = cell killing [3, 12] -10.2%

Cc1c(C)c2c(c(C)c1OC(=O)c1cccnc1)CC[C@@](C)(CCC[C@H](C)CCC[C@H](C)CCCC(C)C)O2
inactive: outcome [1] | outcome [2] | activity, negative = cell killing [3, 5] -11.4% | activity, negative = cell killing [3, 6] -0.0875% | activity, negative = cell killing [3, 7] -9.82% | activity, negative = cell killing [3, 8] -12.2%

CCCCCCCCCCC(CO)CCCCCCCC (stereo not given)
inactive: outcome [1] | outcome [2] | activity, negative = cell killing [3, 5] -11.9% | activity, negative = cell killing [3, 6] -0.979% | activity, negative = cell killing [3, 8] 14% | outcome [4]
active: Potency ([3]; tumour line A) 25.1 µM

CN1C(=O)CC(c2ccccc2)C1=O (stereo not given)
inactive: outcome [1] | outcome [2] | activity, negative = cell killing [3, 5] 3.75% | activity, negative = cell killing [3, 6] 1.43% | activity, negative = cell killing [3, 7] 1.73% | activity, negative = cell killing [3, 8] -11.6% | outcome [4]

COc1ccc(NS(=O)(=O)c2ccc(N)cc2)nn1
inactive: outcome [1] | outcome [2] | activity, negative = cell killing [3, 9] -22.2% | activity, negative = cell killing [3, 10] -14.9% | activity, negative = cell killing [3, 11] -7.76% | activity, negative = cell killing [3, 12] -20.5% | outcome [4]

NC(N)=NCCN1CCCCCCC1
inactive: activity change, negative = cytotoxicity [1] 1.66% [at 0.462 µM] | activity change, negative = cytotoxicity [2] 3.26% [at 0.462 µM] | activity, negative = cell killing [3, 9] -8.56% | activity, negative = cell killing [3, 10] -5.86% | activity, negative = cell killing [3, 11] 12.5% | activity, negative = cell killing [3, 12] -16.2% | outcome [4]

C[C@@H]1O[C@@H](OC[C@H]2O[C@@H](Oc3c(-c4ccc(O)c(O)c4)oc4cc(O)cc(O)c4c3=O)[C@H](O)[C@@H](O)[C@@H]2O)[C@H](O)[C@H](O)[C@H]1O
inactive: outcome [1] | outcome [2] | activity, negative = cell killing [3, 5] -2.66% | activity, negative = cell killing [3, 6] 3.42% | activity, negative = cell killing [3, 7] -16.5% | activity, negative = cell killing [3, 8] -1.98% | outcome [4]

CN(C(=O)c1c(O)c2ccccc2n(C)c1=O)c1ccccc1
inactive: outcome [1] | outcome [2] | activity, negative = cell killing [3, 5] -5.78% | activity, negative = cell killing [3, 6] -11.8% | activity, negative = cell killing [3, 7] -31.5% | activity, negative = cell killing [3, 8] -28.1% | outcome [4]

O=c1[nH]c(=O)c2ccccc2o1
inactive: outcome [1] | outcome [2] | activity, negative = cell killing [3, 5] -11% | activity, negative = cell killing [3, 6] -4.94% | activity, negative = cell killing [3, 7] -29.8% | activity, negative = cell killing [3, 8] -24.8% | outcome [4]

CC(=O)OCC(=O)[C@@]1(O)CC[C@H]2[C@@H]3CCC4=CC(=O)C=C[C@]4(C)[C@@]3(F)[C@@H](O)C[C@@]21C
inactive: outcome [1] | outcome [2] | activity, negative = cell killing [3, 9] 11.3% | activity, negative = cell killing [3, 10] 1.05% | activity, negative = cell killing [3, 11] -1.44% | activity, negative = cell killing [3, 12] -7.16% | outcome [4]

COc1ccc(C(=O)N2CCN(CC(=O)N3CCOCC3)CC2)cc1
inactive: outcome [1] | outcome [2] | activity, negative = cell killing [3, 5] -0.665% | activity, negative = cell killing [3, 6] -14.5% | activity, negative = cell killing [3, 7] -23.3% | activity, negative = cell killing [3, 8] -11.4% | outcome [4]

CN1CC(=O)NC1=N
inactive: outcome [1] | outcome [2] | activity, negative = cell killing [3, 5] -7.86% | activity, negative = cell killing [3, 6] -12.2% | activity, negative = cell killing [3, 7] -16.7% | activity, negative = cell killing [3, 8] -13.9% | outcome [4]

Cc1[nH]c(C)c(Cl)c(=O)c1Cl
inactive: outcome [1] | outcome [2] | activity, negative = cell killing [3, 5] -9.77% | activity, negative = cell killing [3, 6] -2.96% | activity, negative = cell killing [3, 7] -17.9% | activity, negative = cell killing [3, 8] -6.6% | outcome [4]

CN1CCCN=C1COC(=O)C(O)(c1ccccc1)C1CCCCC1 (stereo not given)
inactive: outcome [1] | outcome [2] | activity, negative = cell killing [3, 5] -22.5% | activity, negative = cell killing [3, 6] -25.7% | activity, negative = cell killing [3, 8] -4.53% | outcome [4]
active: Potency ([3]; tumour line A) 11.2 µM
